Assay results from PubChem BioAssay (NCI).
The panel holds about 83,000 compounds, 20% with a hit somewhere; the sample as a whole holds those more often.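 Compound tested at a single concentration for 48 hours in 96-well plates; a percent growth value below 10 was scored as active.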 Values without a mark were called inactive. Active and inactive are the calls of the source.

system: HCT-116 colon; assay: NCI-60 one-dose screen, 48 h (100 = growth as untreated, 0 = no growth, -100 = all killed); conditions: 10 µM unless noted

SMILES | growth
COC(=O)c1c(C)nc(C)c2c1C(=O)C=C(NCc1ccccc1)C2=O | 76%
COc1ccc2[nH]cc(-c3nonc3-c3c[nH]c4ccc(Br)cc34)c2c1 | 36.7%
C=C(C)[C@@H]1CC[C@]2(COC3CCCCO3)CC[C@]3(C)[C@H](CC[C@@H]4[C@@]5(C)C=C(C=O)C(=O)C(C)(C)[C@@H]5CC[C@]43C)[C@@H]12 (stereo partly drawn) | -92.4% (active)
CCOc1ncc([N+](=O)[O-])c(OCC)n1 | 105%
c1ccc(-c2c(-c3ccccc3)[n+](Cc3ccc4ccccc4c3)cn2Cc2ccc3ccccc3c2)cc1 | -87.5% (active)
Cn1cc(-c2csc(-c3cn(CCCN4CCOCC4)c4ccc(F)cc34)n2)c2cccnc21 | 72.3%
Cc1cn(C)cn1 | 105%
COC(=O)c1sccc1-c1cc(O)c(C(=O)Nc2ccccc2)s1 | 94.6%
CCCCCc1ccc(S(=O)(=O)Nc2ccc3nc(N)oc3c2)cc1 | 43%
COc1ccc2c(O)c(/C=C3\N=Nc4ncccc43)oc2c1C[C@@H]1CCNC[C@H]1F | -59.6% (active)
CCN(CC)CCCC(Cc1ccccc1)Nc1c2ccc(Cl)cc2nc2ccc(OC)cc12 (stereo not drawn) | 14.6%
CNCC[C@H](Oc1cccc2ccccc12)c1cccs1 | 68.8%
CCOC(=O)c1cnn(CC(C)O)c1NC(=O)NCc1cccc(F)c1 (stereo not drawn) | 84%
N#Cc1ccc(/C=C/c2cn(-c3ccccc3)nc2-c2cccc([N+](=O)[O-])c2)cc1 | 30.1%
O=C(/C=C/c1ccco1)Nc1ncc(Cc2cc(Cl)ccc2Cl)s1 | 16.3%
CCOC(=O)c1nnn(Cc2cc(=O)oc3ccc(O)cc23)c1C | 96%
CC1(C)CC[C@]23CC[C@]4(C)[C@H](CC[C@@H]5[C@@]6(C)C/C(=C/O)C(=O)C(C)(C)[C@@H]6CC[C@]54C)[C@H]2[C@H]1OC3 | 105%
COC(=O)c1nc(-c2ccccc2)oc1S(=O)(=O)N1CCCC(C)C1 (stereo not drawn) | 63.9%
Cc1ccc2c(/C=C/C(=O)c3cc(CN4CCOCC4)c(O)c4nc(C)ccc34)cc(CN3CCOCC3)c(O)c2n1 | -22.9% (active)

SMILES | growth
CCN1C(=O)N(CC)C2C1NN=c1s/c(=C\c3ccc(OC)cc3)c(=O)n12 (stereo not drawn) | 9.53% (active)
COc1ccc(C/C(C)=C(\c2ccc(Cl)cc2)c2ccc(OCCN3CCCC3)cc2)cc1 | 78.9%
CCN(CC)CCOc1ccc(Nc2ncc3cc(-c4c(Cl)cccc4Cl)c(=O)n(CCOC)c3n2)cc1 | -40.6% (active)
O=C(O)c1cn(C2CC2)c2cc(N3CCN(C(=O)N4CCOCC4)CC3)c(F)cc2c1=O | 110%
Clc1ccc(-c2nc(C(Cl)Cl)nc3cc(-c4ccccc4)nn23)cc1 | 23.1%
c1cc(OCCN2CCCCCC2)ccc1CNc1ccc2nc(CCC3CCCCC3)[nH]c2c1 | 22.9%
C(=C(\C1=NCCN1)n1ccc2ccccc21)/c1ccccc1 | 94%
Cc1ccc(S(=O)(=O)c2nc(-c3ccccc3)oc2SCC(N)=O)cc1 | 85.7%
CCCCn1c(NC(C)=O)c(S(=O)(=O)c2ccccc2)c2nc3ccccc3nc21 | 127%
Cc1ccc(Cc2cnc(NC(=O)/C=C/c3ccc(C)o3)s2)cc1 | 27.7%
CCN(CC)CCOc1ccc(C(=O)/C=C\c2ccc(Cl)cc2Cl)cc1 | -90.2% (active)
O=C(/C=C/C12c3ccccc3C(c3ccccc31)C1C(=O)NC(=O)C12)c1ccco1 (stereo not drawn) | 7.57% (active)
CCOC(=O)C1=C(CC(O)c2ccc(OC)cc2OC)NC(=O)NC1c1ccccc1 (stereo not drawn) | 89.2%
COc1ccc2c(c1)CC[C@@H]1[C@@H]2CC[C@]2(C)c3c(cc(C#N)c4c3sc3ccccc34)C[C@@H]12 | 108%
COc1ccc(-c2cn(Cc3cc4ccccc4s3)nn2)cc1OCCN1CCCCC1 | 75.9%
Cc1ncc(C(=O)Nc2ccc(CN3CCN(C)CC3)c(C(F)(F)F)c2)cc1C#Cc1cnc(N)c2ccc(C#N)cc12 | -19.9% (active)
Cc1sc2nc(NCCN)[nH]c(=O)c2c1C | 97.8%
C#CCOc1cccc(Nc2ncnc3cc(NC(=O)CCl)ccc23)c1 | -61.1% (active)
COc1cc(-c2ccc(-c3ccc(C(=N)N)cc3)s2)cc(OC)c1OC | 15%
